For 26 compounds, z-score results are on record in PubChem BioAssay.

The source made the active and inactive calls.

This experiment can be described thus: E. coli acrAB mutant growth effects, primary screen, E. coli filamentation inducers, strain DRC39, OD650, 24 h (AID 1178).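 Note: growth measured as culture turbidity by optical density at 650 nm; test concentration not given here.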 The conditions noted are these: higher = more signal, called active from +8 up or from −8 down.
Take `C=C(/C(=C/C[C@H](OC(C)=O)c1ccc(CO)o1)c1cc(C(=O)OC)ccc1OC)C(C)C`: the z-score is -1.42 (inactive).

Take `COC(=O)[C@@]1(Cc2ccccc2)N=C(c2ccc(OCCCO)cc2)O[C@H]1c1ccccc1`: the z-score is 2.8 (inactive). In the case of `CC(C)C[C@@H]1NC(=O)[C@@H]2C[C@H](C(=O)NCc3ccc(F)cc3)[C@H](c3cccc(OCCO)c3)N2C1=O`, the z-score was 1.46 (inactive). Consider `O=C1c2ccccc2[C@](Cc2ccccc2I)(C(=O)NCCN2CCOCC2)[C@H](c2ccc(CO)cc2)N1C1CCCCC1`, for which the z-score is 0.29 (inactive). Turning to `O=C1c2ccccc2[C@](Cc2ccccc2I)(C(=O)NCCN2CCOCC2)[C@H](c2ccc(CO)cc2)N1Cc1ccccc1Cl`, the z-score is 0.768 (inactive). As for `CC(C)C(=C=CC[C@@H](O)c1ccc(OCCO)cc1)C[C@@H](O)COCc1ccccc1`, the z-score is 1.38 (inactive). `COC(=O)[C@]1(CCC(=O)OC(C)(C)C)N=C(c2ccc(OCCCO)cc2)O[C@@H]1c1ccccc1CN=[N+]=[N-]`: the z-score is 0.637 (inactive). As to `NC(=O)NCC#Cc1ccc2c(c1)[C@]1(C(=O)N2)[C@H](c2ccccc2OCCO)N2[C@H](c3ccccc3)[C@H](c3ccccc3)OC(=O)[C@H]2[C@@H]1C(=O)Nc1nc2ccccc2s1`, the z-score was 0.525 (inactive). For the compound `C=CCC(OC(C)=O)[C@@H]1[C@@H](N(Cc2ccc(-c3ccccc3)cc2)C(=O)Cc2ccc(OC)cc2)c2cc(OCCCO)ccc2N1C(=O)Cc1ccc2ccccc2c1` (stereo partly specified), the z-score was -0.39 (inactive).

Turning to `C=C(CCCC)C(=O)CC[C@@H](OC(=O)c1ccccc1-c1ccccc1C(=O)O)c1ccc(OCCO)cc1`, the z-score is -0.0062 (inactive).

Take `CCCC[C@@H]1C[C@H]1[C@@H](NC(=O)c1ccco1)c1ccccc1C(F)(F)F`: the z-score is -0.714 (inactive). On to `CCOC(=O)C[C@H]1[C@H](OC(=O)c2cc3ccccc3oc2=O)[C@@H](NC(=O)c2ccccc2)c2cc(OCCCO)ccc2N1C(=O)c1ccc2ccccc2n1`, for which the z-score was -0.741 (inactive).

For `CCN(CC)c1ccc(N2CC=CC34O[C@@H]5C=CCCOC(=O)C5[C@H]3C(=O)N(CCCCCCO)[C@@H]4C2=O)cc1` (stereo partly specified), the z-score was 1.07 (inactive). `COC(=O)[C@@]1(Cc2ccccc2)[C@H]2c3cc(C(=O)N(C)C)n(Cc4ccsc4Br)c3C[C@H]2CN1C(=O)c1ccccc1`: the z-score was 0.156 (inactive). Regarding `COCCOC(=O)N1C(=O)[C@@]2(c3ccccc31)[C@H](c1ccccc1OCCO)N1[C@H](c3ccccc3)[C@H](c3ccccc3)OC(=O)[C@H]1[C@@H]2C(=O)N1CCN(c2ncccn2)CC1`, the z-score is -0.233 (inactive). With `O[C@@H](Cc1ccccc1)[C@H]1C2C=CCCC=C2CN1Cc1cccc(Cl)c1` (stereo partly specified), the z-score was 0.779 (inactive). Regarding `COc1cc2c(cc1OC)CN(C(=O)[C@@H]1[C@H]3C(=O)O[C@H](c4ccccc4)[C@H](c4ccccc4)N3[C@H](c3ccccc3OCCO)[C@@]13C(=O)Nc1ccc(C#CCCO)cc13)CC2`, the z-score is 0.158 (inactive). Under `Cc1ccc(S[C@]2(C(=O)O)CC(=O)N(C(C)C)[C@@H]2c2ccc(CO)cc2I)cc1` stands 0.818 (inactive); under `O=C1O[C@H](c2ccccc2)[C@H](c2ccccc2)N2[C@H]1[C@@H](C(=O)N1CCCCCCC1)[C@]1(C(=O)Nc3ccc(C#CCCO)cc31)[C@H]2c1ccccc1OCCO`, -0.805 (inactive). Then `C=CCNC(=O)[C@@H]1[C@H]2C(=O)O[C@H](c3ccccc3)[C@H](c3ccccc3)N2[C@H](c2ccc(O)cc2)[C@@]12C(=O)N(C(=O)OCCOC)c1ccc(C#CCNC(N)=O)cc12`, with 0.916 (inactive). As to `O=C(c1ccccc1)N1C(=O)[C@@]2(Cc3ccccc31)N=C(c1ccc(OCCCO)cc1)O[C@H]2c1ccccc1`, the z-score was -0.399 (inactive). Then `C=C(/C(=C/C[C@H](OC(C)=O)c1ccccc1OCCO)c1cnc2ccccc2c1)C(C)C`, with -0.672 (inactive). Regarding `CC(C)C(CO)N1C(=O)[C@@H]2C3C(=O)OCCC/C=C\[C@H]3OC23C=CCN(CCN2CCOCC2)C(=O)[C@@H]13` (stereo partly specified), the z-score is 1.01 (inactive).

Regarding `CCCC[C@H]1OB(O)C[C@H]2C1=C(COC)C[C@H]1C(=O)N(C)C(=O)[C@H]12`, the z-score was -0.748 (inactive). Turning to `COC(=O)[C@@]1(Cc2ccc(F)cc2)[C@H]2c3cc(C(=O)N(C)C)n(Cc4ccc(Cl)c(C(F)(F)F)c4)c3C[C@H]2CN1C(=O)c1ccccc1`, the z-score was -1.2 (inactive). With `COc1ccc(CCNC(=O)[C@@]2(Sc3ccc(C)cc3)CC(=O)N(C3Cc4ccccc4C3)[C@@H]2c2ccc(CO)cc2I)cc1`, the z-score was 0.0559 (inactive).
